{"source": "PubChem BioAssay AID687021", "about": "(Broad Institute, 2013)", "note": "Active and inactive are the calls of the source.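 Rule for the calls: active = compounds lowering luciferase light whose fitted half-effect concentration is at most twice the top tested dose; inconclusive = flat curve with 30 to 70% inhibition, or poor fit; inactive = the rest.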", "data": [{"test": "luciferase signal loss, tTA control fusion, HeLa F-luc tTA cells, dry powder, counter-screen for HIV Env fusion inhibitor project, dose response (AID 687021)", "conditions": "luciferase luminescence counterscreen; series mostly up to 35 µM", "values": [{"compound": "Cc1oc(-c2ccc(Cl)cc2)nc1CN1CCCC(C(=O)NCc2cccnc2)C1", "note": "(stereo unspecified)", "outcome": "inactive"}, {"compound": "COc1ccccc1CCNCc1ccc(OC)c(OCc2ccccc2)c1", "outcome": "inactive"}, {"compound": "Clc1ccc2c(c1)C(C1=NCCN1)c1ccccc1CS2", "note": "(stereo unspecified)", "outcome": "inactive"}, {"compound": "C[C@@H]1CN([C@H](C)CO)C(=O)c2cccc(NC(=O)C3CCCCC3)c2O[C@H]1CN(C)Cc1ccccc1", "outcome": "inactive"}, {"compound": "Cc1ccc(C)n1-c1ccc(C(=O)O)c(O)c1", "outcome": "inactive"}, {"compound": "Cc1noc(C)c1S(=O)(=O)Nc1cccc2c1O[C@@H](CN(C)Cc1ccc(C(F)(F)F)cc1)[C@H](C)CN([C@H](C)CO)C2=O", "outcome": "inactive"}, {"compound": "Oc1ccc(CNc2ccccc2F)c2cccnc12", "outcome": "inactive"}, {"compound": "Cn1c(C(=O)N2CCN(c3nc4ccccc4s3)CC2)cc2sccc21", "outcome": "inactive"}, {"compound": "CCOc1ccc(S(=O)(=O)NCc2ccccn2)cc1", "outcome": "inactive"}, {"compound": "CCOc1ccc(C(=O)C2CCN(CC(=O)Nc3ccccc3N3CCOCC3)CC2)cc1", "outcome": "inactive"}, {"compound": "CCCNC(=O)N1[C@H](C#N)[C@H](c2ccc(-c3cccnc3)cc2)[C@@H]1CO", "outcome": "inactive"}, {"compound": "O=C(CCCn1c(=S)[nH]c2cc3c(cc2c1=O)OCO3)N1CCN(c2ccc(Cl)cc2)CC1", "outcome": "inactive"}, {"compound": "CCOc1ccc(S(=O)(=O)NCc2ccncc2)cc1OCC", "outcome": "inactive"}, {"compound": "C[C@H]1CCCCO[C@@H](CN(C)Cc2ccncc2)[C@@H](C)CN([C@@H](C)CO)C(=O)c2cc(NC(=O)Nc3ccccc3)ccc2O1", "outcome": "inactive"}, {"compound": "O=C(CCc1ccc(S(=O)(=O)N2CCOCC2)cc1)Nc1nc(COc2ccccc2)cs1", "outcome": "inactive"}, {"compound": "Cc1ccc(S(=O)(=O)Nc2cccc3c2O[C@@H](CN(C)Cc2ccc(Cl)c(Cl)c2)[C@@H](C)CN([C@H](C)CO)C3=O)cc1", "outcome": "inactive"}]}]}
